Rows were chosen to be rich in hits. Some 1.2% of all compounds tested hit in one or more screens of this group.
PglD inh = PglD (C. jejuni) enzyme inhibition; inhibition, % at 12.5 µM; purified PglD enzyme, DTNB colorimetric CoA detection; 360,000 tested, 0.098% active; in the data active means inhibition above about 16%, passing the limit was not always enough
NSD2 HMT inh = NSD2 (human) methyltransferase inhibition; inhibition, % at 12.5 µM; AID 743445; NSD2 peptide methylation, AlphaScreen, 120 min; 310,000 tested, 0.54% active; O96028; in the data active means inhibition above about 50%
miR122 inh = miR-122 inhibition in Huh7 cells. AID 602342. 340,000 tested, 0.3% active. Huh7 miR-122 Renilla luciferase sensor, 48 h; neutral wells = 0, positive control = 100. activation (reporter increase), % at 12.5 µM;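 active means mean replicate activation score at least 90 and every replicate individually at or above 90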;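 further: higher luciferase means less miR-122 activity so hits act as miR-122 inhibitors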
Statin myotox sup = suppressors of simvastatin-induced myotoxicity in C2C12 myotubes | AID 602340 | rescue of ATP level, % at 7.49 µM | 330,000 tested, 0.78% active | ATP luminescence, 48 h; scaled: DMSO 0, geranylgeraniol control 100;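 active means mean ATP rescue above about 67%, or every replicate alone reaching that limit, limit read from the data, passing the limit was not always enough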;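 further: myotubes were challenged with 10 µM simvastatin during compound exposure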
The depositor's hits bear a star; x = not tested or not shown; [ ] = another dose, or the depositor's remark.

SMILES | PglD inh | NSD2 HMT inh | miR122 inh | Statin myotox sup
CC(C)OCCCn1c(=NC(=O)c2ccncc2)c(C#N)cc2c(=O)n3ccccc3nc21 | 4 | -2 | 1 | 8
CCOC(=O)N1CCN(c2ncnc3c2oc2nc(C(C)C)c4c(c23)CCC4)CC1 | 2 | -2 | 207* | 5
C[C@@H]1CN([C@@H](C)CO)C(=O)c2cccc(NC(=O)Nc3ccc(F)cc3)c2O[C@@H]1CN(C)C | 1 | x | -8[16.7 µM] | -5
CC(C)CC#Cc1cnc2c(c1)C(=O)N([C@H](C)CO)C[C@H](C)[C@@H](CN(C)C(=O)c1ccc(F)cc1)O2 | 3 | x | 1[16.7 µM] | 11
C[C@H]1CN([C@@H](C)CO)C(=O)c2cccc(NC(=O)c3cnccn3)c2O[C@H]1CN(C)C(=O)Nc1ccc(C(F)(F)F)cc1 | 1 | x | 1[16.7 µM] | 15
CCN(CC)CC(=O)n1c2c(c3ccccc31)CCCC2 | -5 | 26 | -4 | 124*
COC(=O)[C@]1(CCC(=O)OC(C)(C)C)N=C(c2ccc(OCCCO)cc2)O[C@@H]1c1ccccc1 | 2 | x | x | x
COc1ccc(-c2ccc3c(c2)O[C@H](CN(C)Cc2ccccc2C(=O)O)[C@H](C)CN([C@H](C)CO)S3(=O)=O)cc1 | 3 | x | -10[16.7 µM] | 9
C[C@@H]1CN([C@@H](C)CO)C(=O)Cc2cc(NC(=O)c3ccncc3)ccc2O[C@H]1CN(C)C(=O)Nc1ccccc1 | 8 | x | -3[16.7 µM] | -7
C[C@H](CO)N1C[C@H](C)[C@@H](CN(C)C(=O)Nc2ccc(C(F)(F)F)cc2)Oc2ccc(NS(=O)(=O)c3ccc(F)cc3)cc2CC1=O | 2 | x | 0[16.7 µM] | 56
CO[C@@H]1CN(C)C(=O)c2ccc(NS(=O)(=O)c3cccc(C)c3)cc2OC[C@@H](C)N(Cc2cc(F)ccc2F)C[C@H]1C | 2 | x | x | 41
COC(=O)c1sc(N)c(C(=O)OC)c1CSc1nnc(-c2ccccc2Cl)n1C | 0 | 2 | 104* | 49
CCCCNC(=O)C1(C)CCCCCN1Cc1cc2ccccc2o1 (configuration not stated) | 3 | -2 | 5 | 77*
COc1ccc(S(=O)(=O)NCc2ccco2)cc1NC(=O)c1ccccc1 | 6 | -1 | 61 | 1
Cc1noc(C)c1S(=O)(=O)Nc1ccc2c(c1)CC(=O)N([C@H](C)CO)C[C@H](C)[C@@H](CN(C)S(=O)(=O)c1ccc(F)cc1)O2 | 2 | x | 1[16.7 µM] | -1
CCS(=O)(=O)c1ncc(Cl)c(C(=O)Nc2ccc(C)cc2)n1 | 1 | 3 | x | 127*
COc1ccc(CCNS(=O)(=O)c2ccc(N3CCCC3=O)cc2)cc1 | -1 | -1 | 17 | -5
O=C(Cn1ccc2ccccc2c1=O)NCCC(=O)N1CCN(C(=O)c2ccco2)CC1 | -1 | 0 | -5 | 78*
CCOc1ccccc1N1CC(O)=C(c2nc3ccccc3s2)C1=N | -6 | 2 | 100* | -321
O=C(O)CCCN1C(=O)/C(=C\c2ccco2)SC1=S | x | 101* | x | x
CC(C)CNC(=O)c1cc2nc3c(c(C(F)(F)F)n2n1)CCc1ccccc1-3 | -3 | -2 | 5 | -18
Cc1ccc(C(=O)N(CN2CCCC2=O)c2ccccc2)cc1C | 1 | -1 | -2 | x
Cc1ccc(C)c(S(=O)(=O)NCc2ccc(C(=O)N3CCCCC3C)cc2)c1 (configuration not stated) | 3 | 5 | -5 | 114*
C[C@@H]1CN([C@@H](C)CO)C(=O)CCCn2nncc2CO[C@@H]1CN(C)Cc1cccnc1 | x | x | 5[16.7 µM] | -6
NCCCNc1nc(N)c([N+](=O)[O-])c(NC2CCCCC2)n1 | 5 | 11 | x | 105*
SMILES | PglD inh | NSD2 HMT inh | miR122 inh | Statin myotox sup
Cc1ccc2nc(-c3ccc(-c4cccc(Cl)c4)cc3)c(NCc3ccccc3)n2c1 | -5 | x | 17 | 85*
CC(=O)Nc1ccc(S(=O)(=O)Nc2ccc3c(c2)n(C)c(=O)n3C)c(C)c1 | 1 | 37 | 156* | 9
O=S(=O)(NCC1OCCc2ccccc21)c1ccc(S(=O)(=O)N2CCOCC2)cc1 (configuration not stated) | 0 | -2 | 8 | 13
Oc1ccc(/C=C/c2cc(O)cc(O)c2)cc1 | -2 | x | 4 | 7
COc1ccc(S(=O)(=O)Nc2cc(C)ccc2OC)cc1C | -5 | 0 | 114* | 10
COc1cccc(-c2cnc3c(c2)C(=O)N([C@H](C)CO)C[C@H](C)[C@H](CN(C)C)O3)c1 | 2 | x | -4[16.7 µM] | 22
Cc1c(Br)c(=O)oc2c(Br)c(O)ccc12 | 4 | 18 | 0 | 5
Cc1ccc(NC2=C(NCCO)C(=O)c3ccccc3C2=O)cc1 | x | 65* | x | x
CCOc1cc(N2CCOCC2)c(OCC)cc1NC(=O)CN1C(=O)NC2(CCc3ccccc32)C1=O (configuration not stated) | 0 | -2 | -12 | 89*
CCCC(=O)Nc1ccc2c(c1)OC[C@H](C)N(C(=O)c1cnccn1)C[C@@H](C)[C@H](OC)CN(C)C2=O | -2 | x | x | -4
CCCCn1c(NC(=O)CC)c(C#N)c2nc3ccccc3nc21 | -4 | -4 | 1 | x
CC(C)NC(=O)Nc1ccc2c(c1)CC(=O)N([C@@H](C)CO)C[C@H](C)[C@H](CN(C)C(=O)NC(C)C)O2 | 0 | x | -4[16.7 µM] | 10
C#CNC(=O)C1(CC=C)CCNCC1 | -3 | x | -5 | 100*
CC(=O)c1cccc(NC(=O)C(C)N2CCc3ccccc3C2)c1 (configuration not stated) | -3 | x | 128* | 3
S=C(NCc1ccncc1)Nc1cc(Cl)cc(Cl)c1 | -6 | -1 | 103* | 7
C[C@@H]1CN([C@@H](C)CO)C(=O)Cc2cc(NC(=O)CCCCCC(=O)Nc3ccccc3N)ccc2O[C@H]1CN(C)Cc1ccc(-c2ccccc2)cc1 | -3 | x | -9[16.7 µM] | 94*
C[C@@H]1CN([C@H](C)CO)C(=O)c2cc(-c3cccc(C(=O)N(C)C)c3)cnc2O[C@H]1CN(C)S(=O)(=O)c1ccccc1 | -1 | x | x | -2
Cc1cc(S(=O)(=O)Nc2ccc3ccccc3c2)c(C)s1 | 2 | 1 | 540* | -19
C[C@H]1CN([C@@H](C)CO)C(=O)Cc2cc(NC(=O)Nc3ccc(C(F)(F)F)cc3)ccc2O[C@H]1CN(C)C(=O)Nc1ccc(F)cc1 | 1 | x | 1[16.7 µM] | 83*
COc1ccc(S(=O)(=O)Nc2cccc3c2O[C@@H](CN(C)C(=O)Nc2ccc(F)cc2)[C@H](C)CN([C@@H](C)CO)C3=O)cc1 | -1 | x | -1[16.7 µM] | 24
CC(C)(C=O)C1=CC(=O)c2ccccc2C1=O | x | 92* | x | x
CCOc1ccc(-c2cccc(NS(=O)(=O)c3ccccc3[N+](=O)[O-])c2)nn1 | 1 | 17 | 2 | 7
CCOC(=O)N1CCN(C(=O)c2ccc3c(=O)n(CCc4ccccc4)c(=S)[nH]c3c2)CC1 | 2 | -3 | -4 | -4
Cn1cnc(S(=O)(=O)N2CCCCN3[C@@H](CO)[C@@H](c4ccc(C#CC5CC5)cc4)[C@@H]3C2)c1 | 1 | x | 13[16.7 µM] | x
Oc1ccc(Cl)cc1CNc1cccc2cccnc12 | 4 | 3 | 2 | 16
CCN(CC)C(=O)c1scc2c1OCCO2 | 2 | 1 | -9 | 120*
O=S(=O)(c1cccc2nsnc12)N1CCOCC1 | -1 | -4 | -9 | 114*
CCn1cc(S(=O)(=O)CC(=O)Nc2ccc(C)cc2)c2ccccc21 | 2 | x | 98* | 3
